MARV entry inh: inhibitors of Marburg virus binding or cell entry; Marburg virus pseudotyped entry inhibition, cell reporter; Potency, µM (series often up to 37.8 µM), usual class: inhibitors; actives 1.8% (n = 300,000); AID 540276; calls by dose curve; tested in HEK293 cells
VACV Venus inh: vaccinia inhibition (Venus reporter); Vaccinia virus Venus reporter expression, fluorescence; Potency, µM (titrated, usually from 36.5 µM), most hits filed as inhibitors; actives 0.46% (n = 330,000); calls by dose curve; tested in A549 cells; also: nearly all actives have a fitted effect of over 30% in size
Vaccinia mCherry: vaccinia inhibition (mCherry reporter) | Vaccinia virus mCherry reporter infection, fluorescence | Potency, µM (top dose mostly 36.5 µM), usual class: inhibitors | actives 0.63% (n = 310,000) | AID 720579; calls by dose curve; tested in A549 cells; also: nearly all actives have a fitted effect of over 35% in size
Lassa entry inh: inhibitors of Lassa virus binding or cell entry | Lassa virus pseudotype entry inhibition, cell reporter | Potency, µM (doses to about 37.9 µM), usual class: inhibitors | actives 1.2% (n = 300,000) | AID 540256; calls by dose curve; tested in HEK293 cells; also: nearly all actives have a fitted effect of over 50% in size
HCV inh: blocks hepatitis C virus; Huh7.5.1 HCVcc-Cre infection, luciferase reporter, 44 h; Potency, µM (titrated, usually from 41.8 µM), most hits filed as inhibitors; actives 3.4% (n = 340,000); AID 651820; active = well fitted inhibition curve with a large enough effect; inconclusive = small, poorly fitted or top-dose-only effect, or another doubt; inactive = no such curve, though single readings can be large or run the other way
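Infectious HCVcc-Cre (~0.5 moi) was added to cells just after compound, with cells seeded 4 h earlier at 1,000 per well. Luciferase activity after 44 h culture reported infection; substrate was incubated 15 min at room temperature before reading.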
Of the large screens only hits and unclear results are named; the others gave an inactive call. Sampled rows, rich in hits. Any-hit rate of the full collection: about 4.6%.

O=C(C[n+]1cccc(C(=O)Nc2ccccc2)c1)c1ccc([N+](=O)[O-])cc1	HCV inh 11.2µM
Cc1cccc(CS(=O)(=O)c2ncc(Cl)c(C(=O)NCc3ccccc3)n2)c1	MARV entry inh 4.5µM, Lassa entry inh inconclusive, HCV inh inconclusive
Cc1ccc(S(=O)(=O)N2CCC(=O)N(C(COCc3ccccc3)Cc3ccccc3)CC2)cc1 (configuration not stated)	none
CS(=O)(=O)c1ccc(-n2nnc3ccccc32)c([N+](=O)[O-])c1	MARV entry inh inconclusive
O=C(CNC(=S)N(Cc1ccc(F)cc1)C1CCCCC1)NCC1CCCO1 (configuration not stated)	none
Cc1ccc(CNc2ncnc3onc(-c4ccc(F)cc4)c23)cc1	Lassa entry inh inconclusive (no result: MARV entry inh, HCV inh)
C=CCNc1nc(N)c([N+](=O)[O-])c(Nc2cccc(Cl)c2)n1	HCV inh 2.8µM (no result: MARV entry inh, Lassa entry inh)
O=C(Nc1ccc(F)cc1F)c1noc2c1CCc1ccccc1-2	MARV entry inh inconclusive, Lassa entry inh inconclusive (no result: HCV inh)
COc1cccc(CNC(=O)CCC2CCCN(C(=O)c3cc4ccccc4o3)C2)c1 (configuration not stated)	MARV entry inh 11.2µM, Lassa entry inh inconclusive, HCV inh inconclusive
COCC(=O)Nc1cc(C(=O)N2CC3CCC2C3)c2c(c1)nc(-c1ccncc1)n2C (configuration not stated)	none (no result: MARV entry inh, Lassa entry inh, HCV inh)
O=C(OCc1ccccc1)c1ccc(NCc2cc(O)ccc2O)cc1	MARV entry inh inconclusive, VACV Venus inh inconclusive, Vaccinia mCherry 10µM, Lassa entry inh 2.51µM, HCV inh 5.01µM
Cc1ccc(NC(=O)COc2cccc(Oc3ccccc3)c2)cc1S(=O)(=O)N1CCOCC1	MARV entry inh inconclusive, Vaccinia mCherry inconclusive, Lassa entry inh inconclusive, HCV inh 3.16µM
COc1ccc(Br)cc1CNc1ccccc1	none (no result: MARV entry inh, VACV Venus inh, Vaccinia mCherry, Lassa entry inh)
COc1cc2c(cc1OC)CN(c1ccc(-c3ccccc3OC)nn1)CC2	MARV entry inh inconclusive, Lassa entry inh inconclusive, HCV inh inconclusive
COC(=O)c1c(NC(=O)/C=C/C(=O)O)sc(Cc2ccccc2)c1C	MARV entry inh 11µM
COc1ccc2nc(NC(=O)C3CCCN(S(=O)(=O)c4cccs4)C3)sc2c1 (configuration not stated)	MARV entry inh inconclusive, VACV Venus inh inconclusive, Lassa entry inh inconclusive, HCV inh 13µM (no result: Vaccinia mCherry)
Cc1ccc(S(=O)(=O)N(C)C)cc1NC(=S)NC(=O)C12CC3CC(CC(C3)C1)C2	MARV entry inh inconclusive, HCV inh 15.8µM
CNc1nc(N)c([N+](=O)[O-])c(Nc2cccc(Cl)c2)n1	HCV inh 8.9µM (no result: MARV entry inh, VACV Venus inh, Vaccinia mCherry, Lassa entry inh)
COc1ccccc1CCNC(=O)c1ccc(-c2nc(CSc3ccc(C)cc3)c(C)o2)cc1	none (no result: MARV entry inh, HCV inh)
C=CCCN(Cc1ccc(C)cc1)S(=O)(=O)C=C	none (no result: MARV entry inh, VACV Venus inh, Vaccinia mCherry, HCV inh)
Cc1nn(-c2ccccc2)c(C)c1C(=O)OC(C)C(=O)NC1CCCCC1 (configuration not stated)	MARV entry inh inconclusive, Lassa entry inh 5µM, HCV inh 13µM
CC(=O)O[C@@H]1/C=C/[C@](C)(O)C[C@@H](C)C/C=C/[C@H]2[C@H](O)C(C)=C(C)[C@H]3[C@H](Cc4ccccc4)NC(=O)[C@@]123	none (no result: MARV entry inh, Lassa entry inh)
Oc1ccc2c(c1)oc1cc(O)ccc12	VACV Venus inh inconclusive, Vaccinia mCherry 10µM, Lassa entry inh inconclusive, HCV inh inconclusive
Cc1cc2cc(NC(=O)c3ccco3)ccc2[nH]1	MARV entry inh inconclusive (no result: Vaccinia mCherry)
COc1ccc(N2CCN(Cc3nc(N)nc(Nc4ccc(C)c(Cl)c4)n3)CC2)cc1	MARV entry inh inconclusive, HCV inh 10µM (no result: VACV Venus inh, Vaccinia mCherry)
COc1ccc(Cl)cc1NC(=O)C1CCCO1 (configuration not stated)	HCV inh inconclusive
Cc1ccc(-n2nc(C)c3c(C(=O)NCc4ccccc4)cc(C4CC4)nc32)cc1	none (no result: MARV entry inh, HCV inh)
CCCOc1ccc(C(=O)N/N=C/c2c[nH]c3ccc(Br)cc23)cc1	Lassa entry inh inconclusive, HCV inh 13µM
CS(=O)(=O)CCNCc1nc(-c2ccc3ncnc(Nc4ccc(F)c(Cl)c4)c3c2)cs1	none (no result: MARV entry inh, VACV Venus inh, Vaccinia mCherry, HCV inh)
Cc1cccc(C)c1NC(=O)c1nc(S(=O)(=O)Cc2ccccc2)ncc1Cl	MARV entry inh 11µM, Lassa entry inh inconclusive, HCV inh inconclusive
COc1cccc(CNC(=O)Cc2csc(NC(=O)Nc3ccccc3OC)n2)c1	Lassa entry inh inconclusive, HCV inh 5.62µM
C=CCC12C=C(OC)C(=O)C(C1=O)C1c3ccccc3CC12 (configuration not stated)	Lassa entry inh inconclusive (no result: VACV Venus inh, Vaccinia mCherry, HCV inh)
CCN(CC)c1ccc2nc3ccccc3[n+](CC)c2c1	MARV entry inh inconclusive, VACV Venus inh inconclusive, Lassa entry inh inconclusive, HCV inh 6.31µM
CCCn1nc(NC(=O)CC)c2cc3cccc(C)c3nc21	HCV inh inconclusive (no result: MARV entry inh, Lassa entry inh)
Cc1ccc(NC(=O)CN2c3cccc4cccc(c34)S2(=O)=O)cc1S(=O)(=O)N1CCOCC1	MARV entry inh inconclusive, VACV Venus inh inconclusive, HCV inh 11.2µM
O=C(c1cc([N+](=O)[O-])ccc1N1CCCCC1)N1CCc2ccccc21	MARV entry inh 4.5µM, Lassa entry inh inconclusive, HCV inh inconclusive
Cc1cc(NC(=O)CSc2nc(CCC3CCCC3)nc3ccccc23)no1	HCV inh inconclusive (no result: VACV Venus inh, Vaccinia mCherry)
COC(=O)c1ccc(Nc2nc(N3CCOCC3)nc(N3CCOCC3)n2)cc1	MARV entry inh 2µM, Lassa entry inh inconclusive, HCV inh inconclusive
Nc1cccc(B(O)O)c1	none (no result: MARV entry inh, Lassa entry inh, HCV inh)
CCc1ccc2[nH]c(=O)c(CN(Cc3ccccc3OC)C(=O)Nc3ccccc3OC)cc2c1	MARV entry inh inconclusive, Lassa entry inh inconclusive, HCV inh 7.9µM (no result: VACV Venus inh, Vaccinia mCherry)
CC(C)=CCN1C(=O)C2(CC(C)=C[C@@H](C)O2)c2c(Br)cccc21 (some centres not stated)	none (no result: VACV Venus inh, Vaccinia mCherry, Lassa entry inh, HCV inh)
CCOc1ccc(NS(=O)(=O)c2ccc(C(=O)N3CCCCCC3)cc2)cc1	MARV entry inh inconclusive, Lassa entry inh inconclusive
COc1cc(C(=O)/C=C/c2cccnc2)c([N+](=O)[O-])cc1OC	VACV Venus inh 11µM, Vaccinia mCherry 13µM, HCV inh inconclusive (no result: MARV entry inh, Lassa entry inh)
Cc1cc2cc(CN(CCN(C)C)C(=S)NCc3ccco3)c(=O)[nH]c2cc1C	MARV entry inh inconclusive
O=C(c1cc([N+](=O)[O-])ccc1Cl)N1CCc2ccccc21	VACV Venus inh inconclusive, Vaccinia mCherry inconclusive
Nc1ccc(C(=O)N/N=C\c2ccc(OC(=O)c3ccccc3Cl)cc2)cc1	none (no result: MARV entry inh, VACV Venus inh, Vaccinia mCherry, Lassa entry inh)
CCC(Sc1nnc2c3ccccc3n(CC)c2n1)C(=O)Nc1nnc(C(C)C)s1 (configuration not stated)	none (no result: HCV inh)
CC(C)Oc1ccc(/C=N/NC(N)=S)cc1	MARV entry inh inconclusive, VACV Venus inh 1.6µM, Vaccinia mCherry 1.1µM, Lassa entry inh inconclusive
Cc1ccc(NC(=O)/C=C/c2ccco2)nc1	MARV entry inh 7.1µM, VACV Venus inh inconclusive, Vaccinia mCherry inconclusive, Lassa entry inh inconclusive
O=P(c1ccccc1)(c1ccccc1)c1nc(-c2ccccc2)oc1N1CCOCC1	none
